Chlamy TAG – inducers of triacylglycerol accumulation in Chlamydomonas reinhardtii algae. Chlamydomonas reinhardtii TAG, Nile Red fluorescence, 72 h. calls only at 10 µM (by protocol). actives 0.84% (n = 44,000); call rule not given here;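 further: hits raise Nile Red signal meaning more stored TAG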
Calls only; i = inactive; + = active, no number. This is one part of a sample in which hits are shown more often than they occur.

SMILES	Chlamy TAG
O=C1CC(NCCc2ccccc2)C(=O)N1c1cccc(Cl)c1 (stereo not given)	i
O=C(Nc1ccc(NC(=O)c2ccc(Cl)cc2Cl)cc1Cl)c1ccco1	i
O=C(CSc1nc2ccccc2[nH]1)NC1CCCCC1	i
O=[N+]([O-])c1ccc(OCCCCN2CCOCC2)cc1	+
Cc1ccccc1OCCOCCN1CCN(C)CC1	i
COc1ccc(C(=O)Nc2ccc(S(=O)(=O)Nc3ncccn3)cc2)cc1[N+](=O)[O-]	i
O=C(Nc1cccc2c1CCCC2)C(Cl)Cl	i
O=C(CSc1nnnn1-c1ccc(Cl)cc1)Nc1ccc(Cl)cc1Cl	i
O=C(Nc1ccc2nc(-c3ccccn3)c(-c3ccccn3)nc2c1)N1CCCC1	i
Cc1ccc(Cl)cc1NC(=O)C1C2C=CC(O2)C1C(=O)O (stereo not given)	i
Cc1ccc(Cn2cnc3c(cnn3-c3ccccc3)c2=O)c(C)c1	+
Clc1ccc(OCCOCCN2CCOCC2)c(Br)c1	+
CC(C(=O)NCc1ccc(Cl)cc1)N(c1ccccc1)S(C)(=O)=O (stereo not given)	+
CN(C)Cc1cc(Cl)ccc1O	i
Cc1cc(Br)ccc1OCCCN1CCCC1	i
Cc1cccc(OCC(=O)Nc2cccc3c2CCCC3)c1	i
CN(Cc1ccc([N+](=O)[O-])cc1)C1CCCCC1	+
COc1ccc(N2C(=O)CC(N3CCC(C(O)(c4ccccc4)c4ccccc4)CC3)C2=O)cc1 (stereo not given)	i
CCOc1cccc(C2C3=C(CC(C)(C)CC3=O)NC3=C2C(=O)CC(C)(C)C3)c1	i
C#CCN1C(=O)C(=O)c2cc(Br)ccc21	i
CC(C)C(C)(O)C#CCN1CCCCC1 (stereo not given)	i
CN1CCC(N(C)Cc2ccc([N+](=O)[O-])cc2)CC1	i
Cc1[nH]c2ccc(Br)cc2c(=O)c1CN1CCCC1	i
Cc1ccc(-c2nc3ccccc3o2)cc1NC(=O)c1ccc(C)c([N+](=O)[O-])c1	i
COc1cccc(C(=O)Nc2ccc([N+](=O)[O-])cc2)c1	i
SMILES	Chlamy TAG
O=C(CN1CCCCC1)Nc1ncc(Cc2ccc(Br)cc2)s1	+
O=C(O)C1C2C=CC(O2)C1C(=O)Nc1ccccc1F (stereo not given)	+
Cc1cccc(OCCN2CCOCC2)c1C	i
Cc1c(C(=O)Nc2sc3c(c2C(N)=O)CCCCCC3)cccc1[N+](=O)[O-]	i
CS(=O)(=O)c1ccc2nc(NC(=O)c3ccc(F)cc3)sc2c1	i
CCN(Cc1ccccc1)C(=O)C1CCN(Cc2ccccc2F)CC1	+
O=[N+]([O-])c1ccc(C(O)CN2CCc3ccccc32)cc1 (stereo not given)	i
O=C(Nc1ccccc1Cl)N1CCN(c2ccccc2F)CC1	i
N#CC(=Cc1ccccc1Cl)c1nc2ccccc2[nH]1	i
N#CC(=Cc1ccc(O)cc1O)c1nc2ccccc2[nH]1	i
CCN(CC)C(=O)CN1C(=O)C(O)(CC(=O)c2ccccc2)c2ccccc21 (stereo not given)	i
Cc1ccc2nc(NC(=O)C3CCCCC3C(=O)O)sc2c1 (stereo not given)	i
O=C(O)c1ccc(NC(=O)c2ccccc2Cl)cc1	i
CC(O)CNC(=O)C(=O)Nc1cccc(Cl)c1Cl (stereo not given)	i
Cc1ccc(C(=O)Nc2ccc(Cl)cc2C)cc1C	+
C=CCN1C(=O)C(=O)c2cc(Br)ccc21	+
Cc1ccc(C(C)C)cc1OCCCCN1CCOCC1	+
Cc1cc(Br)ccc1OCCCCN1CCN(C)CC1	+
Cc1cc(C)cc(NS(=O)(=O)c2cccs2)c1	i
Cc1ccc(C(C)(C)C)c(OCCCCN2CCN(C)CC2)c1	i
Cc1cccc(CNc2ccc3cn[nH]c3c2)c1	i
CN1CCN(CCCOc2ccc(Br)cc2)CC1	+
CC(C)=CCC[C@H](C)CCN1CCN(C)CC1	+
COc1ccc(CNC(=O)c2cccc(C)c2)cc1	i
COc1ccc(OC)c(CN2CCN(Cc3cc(OC)c(OC)c(OC)c3)CC2)c1	i
SMILES	Chlamy TAG
Clc1cc(Br)ccc1OCCCN1CCOCC1	+
O=[N+]([O-])c1ccc(CNC2CCCCCC2)cc1	+
CN(C)c1ccc(C(=O)Nc2ccccn2)cc1	i
Cc1cc(C)c(OCCN2CCOCC2)c(C)c1	i
Cc1ccc(NC(=O)c2ccc(Cl)cc2)c(C)c1	i
O=C(Nc1ccccc1[N+](=O)[O-])c1ccc(Cl)cc1Cl	i
Cc1ccc(C)c(NC(=O)CSCc2ccccc2Br)c1	i
N#C/C(=C\c1ccc(Br)o1)c1nc(-c2ccccc2)cs1	i
CCCC(=O)Nc1ccc(OC(C)C)cc1	i
O=C1CC(N2CCC(C(O)(c3ccccc3)c3ccccc3)CC2)C(=O)N1c1ccc(F)cc1 (stereo not given)	+
CC(C)CN1CCC(C(=O)N2CCN(c3ccccc3F)CC2)CC1	i
O=C(O)CNC(=O)NC12CC3CC(CC(C3)C1)C2	i
CC(O)CNC(=O)C(=O)Nc1ccccc1F (stereo not given)	i
O=C1CC(N2CCN(c3ccc([N+](=O)[O-])cc3)CC2)C(=O)N1c1cccc(Br)c1 (stereo not given)	i
COc1ccc(CN2CCN(Cc3cc(OC)c(OC)cc3[N+](=O)[O-])CC2)cc1OC	i
N/C(=N/N=C(/N)c1ccccn1)c1ccccn1	i
O=[N+]([O-])c1cccc(CN2CCN(C3CCCC3)CC2)c1	i
COc1ccc(CNC(=O)C(=O)NC(C)C)cc1	i
Cc1ccccc1OCCCN1CCOCC1	i
COc1cc(CN2CCN(Cc3ccc([N+](=O)[O-])cc3)CC2)cc(OC)c1	+
Cc1ccc(-c2csc(/C(C#N)=C/Nc3ccc([N+](=O)[O-])cc3)n2)cc1	i
CC(=O)Nc1ccc(OCC(=O)Nc2cc(Cl)cc(Cl)c2)cc1	+
Cc1ccc(S(=O)(=O)n2cccn2)cc1	+
O=[N+]([O-])c1ccccc1S(=O)(=O)N1CCCc2cccc(O)c21	i
Cc1ccc(OCC(O)CN2CCN(Cc3ccccc3)CC2)cc1C (stereo not given)	i
SMILES	Chlamy TAG
Cc1cc(OCCCn2cnc3ccccc3c2=O)ccc1C(C)C	i
O=C(NC1CCCCCCC1)c1ccccc1	i
CN(C)C(=O)CCc1cc(C(C)(C)C)c(O)c(C(C)(C)C)c1	i
CCOc1ccc(N(CC(=O)Nc2ccccc2C(N)=O)S(=O)(=O)c2ccccc2)cc1	i
O=C1CCC([N+](=O)[O-])C(c2cccc(Oc3ccccc3)c2)N1 (stereo not given)	i
Cc1ccc(CN2CCC(C(=O)N3CCN(c4ccccc4F)CC3)CC2)cc1	i
O=C(CN1CCOCC1)NC12CC3CC(CC(C3)C1)C2	i
COc1ccc(S(=O)(=O)N2CCN(Cc3ccc([N+](=O)[O-])cc3)CC2)cc1	i
Cc1ccc(CN(c2ccc(C(=O)Nc3ccccc3F)cc2)S(C)(=O)=O)cc1	i
CCOc1cccc(OCCCOc2ccc([N+](=O)[O-])cc2)c1	i
Cc1cc(OCCCCN2CCN(C)CC2)cc(C(C)C)c1	+
CC(O)(C#CC(O)(c1ccccc1)c1ccccc1)C1CC1 (stereo not given)	i
CN1C(=O)CC(c2ccc([N+](=O)[O-])cc2)C2=C1CC(C)(C)CC2=O (stereo not given)	i
CN1CCN(CCOCCOc2c(Cl)cc(Cl)cc2Cl)CC1	i
Cc1ccc(OCC(=O)Nc2cc(Cl)ccc2Cl)cc1C	i
OC1CCN(Cc2cccc(Oc3ccccc3)c2)CC1	i
CN(C)c1ccc(NC(=O)Nc2ccc3nc(-c4ccccn4)c(-c4ccccn4)nc3c2)cc1	+
COc1ccccc1NC(=O)C(=O)NC(C)c1ccccc1 (stereo not given)	i
Cc1ccccc1OCCCCN1CCCCC1	i
COc1ccc(C(=O)N2CCCc3ccccc32)cc1[N+](=O)[O-]	i
O=C(Nc1ccc(I)cc1)C1CCCC1	i
CC(C)(C)c1ccc(OCCCCN2CCOCC2)cc1	+
Cc1cccc(C)c1NC(=O)C(=O)NCC(C)C	i
O=C1CC(Nc2ccc(N3CCOCC3)cc2)C(=O)N1c1ccc(SC(F)F)cc1 (stereo not given)	i
COc1ccc(CN2CCN(C)CC2)cc1OCc1ccccc1	i
Cc1cc(OCC(O)CN2CCN(c3ccccc3)CC2)ccc1C(C)C (stereo not given)	i
O=C(NC1CCCCC1)c1ccc([N+](=O)[O-])o1	i

From PubChem BioAssay
